# Laboratory results as given in PubChem BioAssay.
# Active and inactive are the calls of the source.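 Rule for the calls, unless noted: active = inhibition of the reporter signal at or above 50%; inactive = inhibition below 50%.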
# What was measured:
# [1] = inhibitors of TNFa-induced NFkB p65 translocation, primary screen, imaging, HUVEC, MLSMR starter and 10KST1 sets (AID 438;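 active = inhibition above 20% together with a positive visual image hit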;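 note: compound added about 3h40 before a 20 min TNFalpha stimulation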;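 for inhibition: signal is the nuclear over cytoplasmic p65 intensity ratio per well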); details: HUVEC TNFa-induced p65 nuclear translocation; cell count: measured here: nuclei count (cytotoxicity indicator), at 2.08 µM; inhibition: at 2 µM, stronger effect = higher value, 0% TNFa-plus-vehicle, 100% no-TNFa wells
# [2] = reduction of polyQ htt aggregates in cells – imaging, exon1htt(103Q)mCFP cells, high-content imaging, primary screen (AID 483;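 active = visual image review flags a hit and inhibition of aggregation exceeds 20%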;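 note: compound exposure lasted 3 days before fixation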;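 for nuclei count: percent of the per-plate median nuclei count of sample wells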); details: exon1htt(103Q)mCFP cell line, aggregate imaging, at 2 µM; inhibition of aggregation: stronger effect = higher value; nuclei count: measured here: cell count, toxicity
# [3] = endothelial E-selectin expression blockers – imaging, HUVEC, immunofluorescence, MLSMR starter and 10KST1 sets, primary screen (AID 487;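 active = visually confirmed hit in the image check and inhibition above 20%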;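 for inhibition: signal is fraction of cell area covered by stained E-selectin grains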;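 for nuclei count: 100% = median nuclei count of all wells on the same plate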); details: HUVEC TNFalpha-induced E-selectin immunofluorescence imaging, at 2 µM; inhibition: stronger effect = higher value; nuclei count: measured here: cell number, toxicity
# [4] = molecular target: Voltage-gated potassium channel subunit beta-2 (Rattus norvegicus) (UniProt P62483); test: inhibitors of rat Kvbeta2 reductase activity – biochemical, NADPH fluorescence, primary screen (AID 622;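 active = fluorescence slope higher than the sample average by over 3 SD, cut at about -0.22 in these data, passing the limit was not always enough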;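 note: slope of raw intensity against log time taken from 70 to 1610 s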); details: recombinant KvBeta, 4-cyanobenzaldehyde reduction, at 10 µM, stronger effect = higher value
# [5] = molecular target: Voltage-gated potassium channel subunit beta-2 (Rattus norvegicus) (UniProt P62483); test: enhancers of rat Kvbeta2 NADPH turnover – biochemical, NADPH fluorescence, primary screen (AID 623;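 active = NADPH fluorescence slope more negative than the mean of all samples by about 3 SD, 99.7% confidence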;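 note: fluorescence intensity change per second fitted from 20 to 320 s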); details: Recombinant KvBeta, NADPH fluorescence decrease slope, 10 min; at 10 µM; stronger effect = lower value
# [6] = molecular target: Alpha-2C adrenergic receptor (Homo sapiens) (UniProt P18825); test: compounds altering alpha2C-coupled GIRK flux – cell-based, HEK293 alpha2C/GIRK1/2, thallium flux, primary screen (AID 624;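 active = fluorescence slope after compound addition differing from the mean of all screened samples at 99.7% confidence, in either direction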;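 note: slope of fluorescence ratio to pre-addition baseline per second over 15 to 24 s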); details: thallium flux BTC fluorescence, at 10 µM, actives lie on both sides
# [7] = blockers of RIG-like receptor reporter activation – cell-based, Sendai virus stimulus, luciferase, 10K MLSCN set, TLR/RLR signaling modifier project, primary screen (AID 602276;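 active = inhibition at or above 50% at 10 µM; inactive = inhibition below 50%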;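 note: firefly luciferase from ISG56 promoter only with Renilla not read in this screen; 0% = Sendai virus plus DMSO and 100% = medium plus DMSO without virus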); details: HEK293 RL24 IRF3 luciferase reporter, at 10 µM, stronger effect = higher value
# [8] = TLR3 IRF3 reporter activation blockers – cell-based, poly I:C stimulus, luciferase, 10K MLSCN set, primary screen (AID 602277); details: HEK293-TLR3 RL24 IRF3 luciferase reporter, at 10 µM, stronger effect = higher value
# Alpha-2C adrenergic receptor (Homo sapiens), sequence (P18825 whole entry, looked up): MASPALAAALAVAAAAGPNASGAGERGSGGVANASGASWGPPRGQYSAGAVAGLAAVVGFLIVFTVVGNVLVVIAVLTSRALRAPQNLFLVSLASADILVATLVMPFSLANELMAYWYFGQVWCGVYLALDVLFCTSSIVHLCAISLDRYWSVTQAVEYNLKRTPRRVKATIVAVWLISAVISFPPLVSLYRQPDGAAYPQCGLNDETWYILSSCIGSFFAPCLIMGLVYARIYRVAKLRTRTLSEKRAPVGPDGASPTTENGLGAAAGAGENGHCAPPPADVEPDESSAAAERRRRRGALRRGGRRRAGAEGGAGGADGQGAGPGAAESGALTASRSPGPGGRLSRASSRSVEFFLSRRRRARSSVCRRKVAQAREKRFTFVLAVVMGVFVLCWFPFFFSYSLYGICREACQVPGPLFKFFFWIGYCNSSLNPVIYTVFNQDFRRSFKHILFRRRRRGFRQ
# Voltage-gated potassium channel subunit beta-2 (Rattus norvegicus), sequence (P62483 whole entry, looked up): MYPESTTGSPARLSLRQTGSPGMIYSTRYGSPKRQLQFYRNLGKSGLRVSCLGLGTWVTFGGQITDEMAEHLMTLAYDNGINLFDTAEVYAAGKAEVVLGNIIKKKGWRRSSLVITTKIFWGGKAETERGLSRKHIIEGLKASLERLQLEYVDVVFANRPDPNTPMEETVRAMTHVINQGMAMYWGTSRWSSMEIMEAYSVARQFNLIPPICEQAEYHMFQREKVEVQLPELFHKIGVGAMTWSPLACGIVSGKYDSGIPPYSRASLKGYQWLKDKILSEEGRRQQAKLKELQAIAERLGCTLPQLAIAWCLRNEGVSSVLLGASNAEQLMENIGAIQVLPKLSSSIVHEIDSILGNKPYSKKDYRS
Structure (SMILES),cell count [1],inhibition [1],inhibition of aggregation [2],nuclei count [2],inhibition [3],nuclei count [3],fluorescence slope [4],NADPH fluorescence slope [5],slope [6],inhibition [7],inhibition [8]
O=C(Nc1ccccc1)C1=C(O)CC(c2ccoc2)CC1=Nc1ccccc1 (stereo not drawn),321,-2.1% (inactive),7.8% (inactive),94.4%,-80.4% (inactive),121%,-0.422 (inactive),-5.7e-05 (inactive),0.00565 (inactive),4% (inactive),16.9% (inactive)
CCC(C)NC(=O)c1cn(CC)c2ccc(S(=O)(=O)N(C)C)cc2c1=O (stereo not drawn),603,-11.6% (inactive),-11.6% (inactive),111%,-70.7% (inactive),125%,-0.376 (inactive),1.4e-05 (inactive),0.00604 (inactive),19.1% (inactive),29.7% (inactive)
COc1ccc(CCNc2oc(COc3ccc(F)cc3)nc2C#N)cc1,407,-9.8% (inactive),8.7% (inactive),88.8%,17% (inactive),74.8%,-0.608 (inactive),-3.3e-06 (inactive),0.00681 (inactive),15.6% (inactive),23.5% (inactive)
COc1ccc(C2C(C(=O)NCCN3CCOCC3)c3ccccc3C(=O)N2C2CCCCC2)cc1 (stereo not drawn),334,10.1% (inactive),12.7% (inactive),111%,-93.5% (inactive),111%,-0.611 (inactive),-2.8e-05 (inactive),0.00399 (inactive),30.2% (inactive),26% (inactive)
O=C(CS(=O)(=O)c1cn(Cc2ccc(Cl)cc2)c2ccccc12)N1CCCC1,654,-3.9% (inactive),-11.8% (inactive),116%,13.5% (inactive),111%,-0.538 (inactive),-3.5e-05 (inactive),0.00627 (inactive),15.4% (inactive),34% (inactive)
CCSc1nnc2c(n1)OC=Nc1ccc(Br)cc1-2,262,-12.8% (inactive),20.4% (inactive),62.3%,-24.2% (inactive),84.5%,-0.38 (inactive),-3.3e-05 (inactive),0.00298 (inactive),15.5% (inactive),20.5% (inactive)
COC(=O)c1sc(S(=O)(=O)NCc2cccs2)c(C(=O)OC)c1C,608,-16.4% (inactive),0.4% (inactive),85.3%,12.1% (inactive),101%,-0.452 (inactive),-3.4e-06 (inactive),0.00602 (inactive),-0.645% (inactive),30.7% (inactive)
CCOC(=O)C1CCN(c2c(N(C)Cc3ccco3)c(=O)c2=O)CC1,789,0.9% (inactive),3.8% (inactive),103%,-33.1% (inactive),114%,-0.576 (inactive),-2.6e-05 (inactive),0.00601 (inactive),5.07% (inactive),22.7% (inactive)
COc1ccc(CCNC(=O)C2CC(=O)N(c3ccccc3)C2)cc1OC (stereo not drawn),336,-2.5% (inactive),-5.4% (inactive),102%,22.4% (inactive),109%,-0.452 (inactive),8.4e-07 (inactive),0.00653 (inactive),16.9% (inactive),25.7% (inactive)
O=C(/C=C1\NC2(CCCC2)Cc2ccccc21)N1CCOCC1,637,-1.6% (inactive),-19.3% (inactive),88.6%,-93.5% (inactive),134%,-0.534 (inactive),-4.8e-05 (inactive),0.00501 (inactive),14.1% (inactive),16.1% (inactive)
c1ccc(Cn2nnnc2CN2CCN(c3ncccn3)CC2)cc1,717,-8.1% (inactive),-12.8% (inactive),114%,-11.1% (inactive),130%,-0.585 (inactive),-4.5e-05 (inactive),0.0043 (inactive),11.4% (inactive),20.1% (inactive)
CCC(C)Nc1nc2c(c(=O)n(C)c(=O)n2C)n1Cc1ccc(F)cc1 (stereo not drawn),436,14.8% (inactive),9.6% (inactive),100%,-18.5% (inactive),106%,-0.617 (inactive),-3.2e-05 (inactive),0.00579 (inactive),15.9% (inactive),23.7% (inactive)
COc1cccc(C2CC(=O)Nc3c2c(=O)n(C)c(=O)n3C)c1OC (stereo not drawn),499,2.4% (inactive),-11.6% (inactive),39.6%,-17.6% (inactive),112%,-0.536 (inactive),2e-06 (inactive),0.00679 (inactive),-4.94% (inactive),16.2% (inactive)
CC1CCN(C(=O)CSc2nnc(-c3ccc(S(=O)(=O)N4CCOCC4)cc3)n2C)CC1,446,3.5% (inactive),-5.5% (inactive),97.2%,-169% (inactive),114%,-0.612 (inactive),-4.4e-05 (inactive),0.00393 (inactive),3.11% (inactive),0.175% (inactive)
Cc1cccc(N2C(=O)CC(N3CCN(C(=O)c4ccccc4)CC3)C2=O)c1 (stereo not drawn),408,19.1% (inactive),1.1% (inactive),106%,-12.6% (inactive),118%,-0.412 (inactive),-0.000104 (inactive),0.00671 (inactive),10.6% (inactive),16.7% (inactive)
COc1cccc(CNC(=O)Cn2c(=O)oc3ccccc32)c1OC,603,-4% (inactive),2.6% (inactive),59.7%,-16.3% (inactive),88.3%,-0.53 (inactive),-3.1e-05 (inactive),0.00743 (inactive),11.8% (inactive),31% (inactive)
Cc1cccc(OCCCC(=O)O)c1,438,1.4% (inactive),-12.7% (inactive),101%,-57.9% (inactive),116%,-0.584 (inactive),-3.6e-05 (inactive),0.00464 (inactive),-5.29% (inactive),8.09% (inactive)
COc1ccc(N2C(N)=C(C#N)C(c3cccnc3)C3=C2CC(C)(C)CC3=O)cc1 (stereo not drawn),446,-7.5% (inactive),-1.2% (inactive),97.7%,-1.3% (inactive),104%,-0.461 (inactive),-0.000329 (inactive),0.00535 (inactive),37.2% (inactive),38.7% (inactive)
O=C(c1ccco1)N1CCN(CCCCN2C(=O)c3ccccc3C2=O)CC1,265,26.7% (inactive),16% (inactive),89.1%,5.7% (inactive),95.4%,-0.593 (inactive),4.7e-06 (inactive),0.00572 (inactive),15.1% (inactive),36.3% (inactive)
Nc1ccc(C(=O)OCCCc2nc3ccccc3[nH]2)cc1,366,-2.2% (inactive),10.5% (inactive),95.7%,9% (inactive),92.5%,-0.589 (inactive),-5.8e-05 (inactive),0.00614 (inactive),-17.1% (inactive),-17.7% (inactive)
CCOC(=O)N1CCN(C(=O)c2cccn3c(=O)c4sccc4nc23)CC1,502,1.1% (inactive),-5.5% (inactive),102%,-5.7% (inactive),114%,-0.0756 (inactive),1.5e-05 (inactive),0.00326 (inactive),-8.79% (inactive),-5.35% (inactive)
NC(=O)c1ccccc1NC(=O)CCCN1C(=O)CCC1=O,567,-1.8% (inactive),-7.8% (inactive),104%,-30.7% (inactive),92.1%,-0.601 (inactive),-1.2e-05 (inactive),0.00648 (inactive),2.16% (inactive),13.3% (inactive)
O=C(c1ccco1)N1CCN(CC2CC3C=CC2C3)CC1 (stereo not drawn),269,-10.4% (inactive),-30.9% (inactive),7.7%,-30.7% (inactive),106%,-0.509 (inactive),2.8e-05 (inactive),0.00614 (inactive),-7.24% (inactive),-20% (inactive)
Cc1ccc(-c2nc3ccccc3[nH]2)s1,362,-13.1% (inactive),-2.5% (inactive),95.2%,-72.7% (inactive),101%,-0.277 (inactive),-1.4e-05 (inactive),0.00551 (inactive),-45.9% (inactive),-155% (inactive)
CCOc1ccc(NC(=O)C2CC(=O)N(CC)C(=Nc3ccc4c(c3)OCO4)S2)cc1 (stereo not drawn),356,-6.2% (inactive),12.9% (inactive),81.1%,-125% (inactive),113%,-0.358 (inactive),-6.3e-05 (inactive),0.00411 (inactive),-1.73% (inactive),1.26% (inactive)
Cc1c(C(=O)NCc2ccccn2)sc2nc(-c3ccc(F)cc3)cn12,482,-5.5% (inactive),-10% (inactive),61.1%,10.9% (inactive),104%,-0.502 (inactive),1.3e-05 (inactive),0.00621 (inactive),17.6% (inactive),-13.7% (inactive)
Cc1cccc(-c2nc(CN3CCCC(C(=O)NC4CCCC4)C3)c(C)o2)c1 (stereo not drawn),333,-0.4% (inactive),-3.8% (inactive),111%,-15.2% (inactive),103%,-0.514 (inactive),-5.9e-06 (inactive),0.00415 (inactive),20.6% (inactive),16.3% (inactive)
Clc1ccc(C2=Nn3c(nnc3-c3n[nH]c4c3CCC4)SC2)cc1Cl,434,3% (inactive),1.5% (inactive),101%,19.9% (inactive),95.9%,-0.498 (inactive),1.2e-05 (inactive),0.00652 (inactive),29.6% (inactive),33% (inactive)
